S-ASM inh: inhibitors of human secretory acid sphingomyelinase. AID 504937. hit rate 0.006% among 340,000. placental ASM, HMU-PC fluorogenic substrate, 60 min. Potency, µM (doses to about 57.5 µM), without a hit: top-dose activity change, negative = inhibition, usual class: inhibitors; further: potency means the concentration at half of the fitted maximal effect
Target sequence (P17405 47-631 limits assumed): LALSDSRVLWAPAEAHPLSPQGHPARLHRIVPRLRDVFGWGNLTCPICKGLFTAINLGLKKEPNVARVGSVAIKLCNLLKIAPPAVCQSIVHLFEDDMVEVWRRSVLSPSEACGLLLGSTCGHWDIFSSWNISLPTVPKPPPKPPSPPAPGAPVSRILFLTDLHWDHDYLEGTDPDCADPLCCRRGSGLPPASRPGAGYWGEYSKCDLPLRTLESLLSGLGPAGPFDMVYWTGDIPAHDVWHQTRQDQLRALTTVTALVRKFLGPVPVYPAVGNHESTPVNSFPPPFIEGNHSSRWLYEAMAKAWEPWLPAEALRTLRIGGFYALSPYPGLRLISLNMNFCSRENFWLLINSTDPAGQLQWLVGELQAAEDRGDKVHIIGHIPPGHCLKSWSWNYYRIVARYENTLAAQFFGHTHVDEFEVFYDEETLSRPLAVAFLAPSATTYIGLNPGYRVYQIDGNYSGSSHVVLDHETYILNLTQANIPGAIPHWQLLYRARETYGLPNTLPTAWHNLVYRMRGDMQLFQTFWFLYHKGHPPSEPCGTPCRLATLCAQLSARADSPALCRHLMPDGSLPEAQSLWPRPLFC
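Fluorescence read-out (Ex 386 nm, Em 447 nm) after stopping the reaction at pH 10. Enzyme: ASM from human placenta; substrate HMU-PC0, 9 uM final; 60 min, 37 °C. Compound preincubation 10 min, ambient temperature.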
TGFb inhibitor: TGF-b pathway inhibition; hit rate 1.2% among 410,000; Potency, µM (titrated, usually from 46.1 µM), without a hit: at the highest dose activity, negative = inhibition, usual class: inhibitors; AID 588855; HepG2 CAGA-GFP TGF-b/SMAD3 reporter, GFP fluorescence, 18 h; TGF-beta stimulated, 500 pg/mL final; further: potency means the concentration at half of the fitted maximal effect; on the % scale 0 is the no-effect control and ±100 the full control effect; nearly all actives have a fitted effect of over 65% in size
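HEPG2 CAGA-GFP, 1000 cells/well; 2 h settle, 37 C; cpd via pin tool; TGF-b 500 pg/mL final; 18 h, 37 C; GFP imaging ex488/em500-530; %Activity normalised to -TGF-b and +DMSO controls; CRC fit, curve class.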
TDP1 cell CPT: DT40-hTDP1 cell growth loss with CPT; hit rate 12% among 420,000; AID 686979; Potency, µM (top dose mostly 46.2 µM), without a hit: at the highest dose activity change, negative = growth inhibition, hits mostly inhibitors; chicken DT40 Tdp1-/-;hTDP1 cells + 20 nM CPT, ATP luminescence, 48 h; further: potency means the concentration at half of the fitted maximal effect; on the % scale 0 is the no-effect control and ±100 the full control effect; nearly all actives have a fitted effect of over 55% in size
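Chicken DT40 Tdp1-/- cells stably complemented with human TDP1 were seeded at 400 cells/well in medium containing 20 nM camptothecin, exposed to pin-transferred compounds, and grown at 37 °C for at least 48 hr. Viability was read as ATP luminescence.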
DT40 TDP1 no CPT: qHTS for Inhibitors of human tyrosyl-DNA phosphodiesterase 1 (TDP1): qHTS in cells in absence of CPT. DT40 Tdp1-/- hTDP1 cells, no CPT, ATP luminescence, 48 h. Potency, µM (top dose mostly 46.2 µM), without a hit: top-dose activity change, negative = growth inhibition, most hits filed as inhibitors. hit rate 15% among 420,000. AID 686978, 2013; further: potency means the concentration at half of the fitted maximal effect; on the % scale 0 is the no-effect control and ±100 the full control effect; nearly all actives have a fitted effect of over 55% in size
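No-CPT arm: Tdp1-/-;hTDP1 DT40 cells (400/well) plus compounds, incubated ≥48 hr at 37 °C. Readout CellTiter-Glo luminescence.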
HepG2 tox: counter-screen for TGF-b inhibitors: cytotoxicity in HepG2 cells; AID 588856; Potency, µM (series often up to 46.1 µM), for the others: at the highest dose activity change, negative = cytotoxicity, usual class: cytotoxic; HepG2 CAGA-GFP viability, ATP luminescence, 18 h; hit rate 0.76% among 410,000; further: potency means the concentration at half of the fitted maximal effect
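CellTiter-Glo luminescence gave cytotoxicity after 18 hours at 37 degrees C. The cells were HepG2 CAGA-GFP in 1% FBS DMEM, stimulated with 500 pg/mL TGF-beta after compound addition. %Activity was normalised to no-cell wells (complete cell-killing) and DMSO (no toxicity), and curves were fitted and classified.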
IL-1B inflam inh: inflammasome signaling inhibition, IL-1 beta readout. THP-1 LPS/ATP IL-1B secretion, AlphaLISA, 16 h; hits give low values. activity change, % at 57.5 µM. hit rate 4.7% among 360,000. AID 743279; in the data active means activity change below about -50%; inconclusive means mostly about -30% to -49%; further: on the % scale 0 is the no-effect control and ±100 the full control effect
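Secreted IL-1B measured by AlphaLISA bead assay after 16 h compound exposure of THP-1 cells; compounds (final up to 57.5 uM) added 1 h before LPS (250 ng/mL) and ATP (1.25 mM) stimulation; lower signal means less secretion.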
* = called active by the depositor; u = inconclusive; x = not tested or not shown; [ ] = remark or other dose. In the library only some 19% were active in any assay of this set; here they are far more common. Unless noted, the call rests on the fitted dose curve; in most records, active means well fitted curve in the direction sought with a large enough effect; inconclusive means small, poorly fitted or top-dose-only effect, or another doubt; inactive means no such curve, though single readings can be large; an effect the other way counts as inactive or inconclusive.

SMILES | S-ASM inh | TGFb inhibitor | TDP1 cell CPT | DT40 TDP1 no CPT | HepG2 tox | IL-1B inflam inh
O=C(CSc1cccc2cccc(Cl)c12)NCc1cccs1 | -10.3% | -3.8% | u | 25.9µM* | -3.5% | -4.6
CCn1c(/C=C/c2ccccc2F)nc2ccccc2c1=O | -1.7% | u | u | u | 5.7% | -14.0
CC(C)C[C@H]1CN([C@@H](CC(C)C)CN2CCCC2CN2C(=S)NC[C@@H]2Cc2ccccc2)C(=S)N1CC1CCCCC1 (stereo partly drawn) | x | x | 16.4µM* | u | x | -7.3
COC(=O)c1ccc(OCC2c3cc(OC)c(OC)cc3CCN2C(=O)c2ccccc2F)cc1 (stereo not drawn) | x | -22.2% | u | 18.4µM* | -26.3% | x
O=C1CC(c2ccco2)Cc2nc(Nc3ccc(F)cc3)ncc21 (stereo not drawn) | -9.4% | -5.3% | u | 23.1µM* | -36.3% | u
CCn1c(-c2ccccc2F)nc2cc(NC(C)=O)cc(C(=O)N3CCC[C@H]3C(=O)OC)c21 | x | x | 2.4% | -2.8% | x | x
CCOC(=O)c1ccc(-n2c(CN3CCC(O)CC3)nc3ccc([N+](=O)[O-])cc3c2=O)cc1 | -0.9% | u | 20.6µM* | u | -16.4% | 0.0
C/C(=N\NC(=S)NCc1ccccc1)c1cccc(Br)c1 | -8.5% | u | 14.6µM* | 20.6µM* | -26.5% | -13.8
CCCN(CCC)C(=O)Cn1c(=O)n(-c2ccc(CC)cc2)c(=O)c2c3c(sc21)CCC3 | x | -6.7% | u | 16.4µM* | -2.2% | x
CCOC(=O)Cn1c(=O)c2c(nc3n2CCCN3Cc2ccccc2)n(C)c1=O | 9.6% | 0.0% | 4.3% | -24.1% | 8.6% | -1.2
Oc1ccc(NC(=S)N=Nc2c(O)[nH]c3ccccc23)cc1 | -16.2% | u | u | u | -15.2% | -65.8*
COc1cccc(NC(=O)c2ccc(-c3nc(COc4ccccc4)c(C)o3)cc2)c1 | x | u | u | u | -36.1% | x
CC(O)(c1cccc(F)c1)c1nc(-c2ccc(Cl)cc2)cs1 (stereo not drawn) | x | u | u | u | -57.8% | 31.1
CCc1nc2c(OCCn3cccc3)cccn2c1N(C)C(=O)CC(C)C | x | 26.4% | -24.4% | u | 3.4% | 10.0
CN1CCN(c2ccc(NC(=O)c3ccc(-c4cccc([N+](=O)[O-])c4)o3)cc2)CC1 | -9.3% | 0.3% | 1.3% | u | -25.9% | -54.8*
S=C(NCc1ccccc1)Nc1ccc2ccccc2c1 | -1.3% | u | 9.7% | 2.1% | -15.5% | -76.1*
CON(C)c1nc(OCCNC(=O)COc2ccc(Cl)cc2C)nc(N(C)C)n1 | -3.5% | -2.0% | 8.2µM* | 8.2µM* | -16.9% | -2.4
Cc1oc(-c2cccc(Cl)c2)nc1CN1CCCC(C(=O)NCc2ccco2)C1 (stereo not drawn) | 3.4% | 0.0% | u | u | -32.8% | -3.5
Cn1ccc2c(OCC(=O)Nc3cc(C(F)(F)F)ccc3Cl)cccc2c1=O | x | -12.7% | 25.9µM* | 14.6µM* | 1.1% | x
Cn1ccc2c(-c3ccc(CO)cc3)cc3c(c21)C1CCC3O1 (stereo not drawn) | x | u | -104.3% | u | -27.8% | 17.9
O=C(OCC12CC3CC(CC(C3)C1)C2)c1ccc(NCc2cc(O)ccc2O)cc1 | -19.3% | u | 1.46µM* | 0.731µM* | 11.2µM* | -51.8*
O=C(Cc1cccc2c(=O)cc(-c3ccccc3)oc12)OCCN1CCOCC1 | x | -3.3% | -5.3% | -10.3% | 1.7% | -14.5
CCc1ccc(NC(=S)N(CCOC)C2CCN(C(C)=O)CC2)cc1 | 2.5% | 5.8% | -7.3% | -8.1% | -1.6% | -17.4
COc1ccc(C2Nc3ccccc3C(=O)N2Cc2ccco2)cc1COc1ccccc1F (stereo not drawn) | 133.4% | -2.6% | u | u | -46.3% | -68.5*
COc1cccc(C(C(=O)NC(C)(C)C)N(CCc2ccccc2)C(=O)CCC(=O)Nc2cc(C)on2)c1OC (stereo not drawn) | -1.2% | -14.6% | u | u | -14.7% | -0.1
SMILES | S-ASM inh | TGFb inhibitor | TDP1 cell CPT | DT40 TDP1 no CPT | HepG2 tox | IL-1B inflam inh
O=C1c2ccc(-c3ccc(F)cc3OCc3ccccc3)cc2S(=O)(=O)c2cccc(C(=O)N3CCCC3)c21 | -7.3% | -19.3% | 13µM* | 14.6µM* | -0.9% | 14.3
O=C(NCCc1ccc(Cl)cc1)C1CCCN(S(=O)(=O)N2CCCCCC2)C1 (stereo not drawn) | -1.4% | u | 18.4µM* | 16.4µM* | -9.8% | -9.1
N#Cc1ccc(NC(=O)c2cc(S(=O)(=O)N3CCOCC3)ccc2N2CCCC2)cc1 | -3.9% | 17.1% | -18.0% | -5.2% | -69.4% | -9.3
COc1ccc(CCN(C)C(=O)c2cc(-c3ccccc3)nc3ccccc23)cc1OC | 1.3% | 9.5% | u | 23.1µM* | -1.0% | 17.1
O=C(O)C1CCCCC1C(=O)Nc1ccc(S(=O)(=O)N2CCOCC2)cc1 (stereo not drawn) | 9.6% | 4.3% | 0.0% | 7.7% | -1.7% | 26.0
CCOC(=O)/C=C/C(=O)N1CCN(C(=O)/C=C/C(=O)OCC)CC1 | -2.8% | -27.5% | u | 20.6µM* | -13.7% | -100.1*
CCC(CC)N1CCN(Cc2nc3ccc([N+](=O)[O-])cc3c(=O)n2-c2ccccc2F)CC1 | 2.9% | -8.3% | 4.6% | u | -7.1% | 57.7
CC1CCN(C(=O)Cn2c(SCC(=O)Nc3ccc(F)cc3)nc3ccccc32)CC1 | x | -7.4% | u | u | 8.1% | x
O=C(NC1CCCCC1)C1Cc2ccccc2CN1S(=O)(=O)c1ccc(F)cc1 (stereo not drawn) | 2.4% | -4.2% | -7.1% | u | 12.0% | 1.0
COc1cc(N=c2ssnc2Cl)c(OC)cc1Cl | -1.2% | u | 2.59µM* | 2.59µM* | -43.9% | -88.4*
CCN1CCN(CCCNC(=O)c2cnn(-c3ccccc3)c2C2CCN(C(=O)OC(C)(C)C)CC2)CC1 | x | -19.9% | -9.9% | 0.5% | -17.6% | x
